# Many of the other results were omitted from the sample, so the strongest signals are more common in it than they were.
# B1: Banana lectin (Musa acuminata) (protein)
# chain: MNGAIKVGAWGGNGGSAFDMGPAYRIISVKIFSGDVVDGVDVTFTYYGKTETRHYGGSGGTPHEIVLQEGEYLVGMAGEVANYTGAVVLGKLGFSTNKKAYGPFGNTGGTPFSLPIAAGKISGFFGRGGKFLDAIGVYLEPLEHHHHHH
# How the values were obtained:
# Assay in all cases: glycan array binding signal (z-score within array); higher = stronger binding
# Conditions in all cases: glycan notation: IUPAC condensed, linker removed; mutation: H84T
# [1] = target: Fuc(a1-2)Gal(b1-3)GlcNAc
# Outline: (§1)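 Glycan array data were curated from 3228 arrays in the Consortium for Functional Glycomics database and kept only where the protein sequence was available. Glycan names were converted to IUPAC-condensed notation, and columns mapping to the same glycan were averaged. The binding signal is a within-array Z-score, averaged across arrays of the same protein sequence at different concentrations or buffers and across linkers. Negative Z-scores can be read as non-binding.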
# [2] = target: Fuc(a1-2)Gal(b1-3)GlcNAc(b1-2)Man(a1-3)[Fuc(a1-2)Gal(b1-3)GlcNAc(b1-2)Man(a1-6)]Man(b1-4)GlcNAc(b1-4)[Fuc(a1-6)]GlcNAc
# Outline: as §1
# [3] = target: Fuc(a1-2)Gal(b1-4)GlcNAc(b1-3)Gal(b1-4)GlcNAc(b1-2)Man(a1-3)[Fuc(a1-2)Gal(b1-4)GlcNAc(b1-3)Gal(b1-4)GlcNAc(b1-2)Man(a1-6)]Man(b1-4)GlcNAc(b1-4)GlcNAc
# Outline: as §1
# [4] = target: Fuc(a1-2)Gal(b1-4)[Fuc(a1-3)]GlcNAc(b1-3)[Neu5Ac(a2-6)Gal(b1-4)GlcNAc(b1-6)]Gal(b1-4)Glc
# Outline: as §1
# [5] = target: Fuc(a1-2)[GalNAc(a1-3)]Gal(b1-3)GalNAc(b1-3)Gal(a1-4)Gal(b1-4)Glc
# Outline: as §1
# [6] = target: Fuc(a1-3)GlcNAc
# Outline: as §1
# [7] = target: Fuc(b1-3)GlcNAc
# Outline: as §1
# [8] = target: Gal(a1-3)Gal(b1-3)[Fuc(a1-4)]GlcNAc(b1-2)Man(a1-3)[Gal(a1-3)Gal(b1-3)[Fuc(a1-4)]GlcNAc(b1-2)Man(a1-6)]Man(b1-4)GlcNAc(b1-4)GlcNAc
# Outline: as §1
# [9] = target: Gal(b1-3)GlcNAc(b1-6)GalNAc
# Outline: as §1
# [10] = target: Gal(b1-3)[Neu5Ac(a2-6)]GalNAc
# Outline: as §1
# [11] = target: Gal(b1-4)GlcNAc(b1-2)[Gal(b1-4)GlcNAc(b1-6)]Man(a1-6)[GlcNAc(b1-4)][Gal(b1-4)GlcNAc(b1-2)Man(a1-3)]Man(b1-4)GlcNAc(b1-4)GlcNAc
# Outline: as §1
# [12] = target: Gal(b1-4)GlcNAc(b1-6)Gal(b1-4)GlcNAc
# Outline: as §1
# [13] = target: Gal3S(b1-4)[Fuc(a1-3)]GlcNAc6S
# Outline: as §1
# [14] = target: GlcNAc(a1-4)Gal(b1-4)GalNAc
# Outline: as §1
# [15] = target: GlcNAc(b1-3)Gal(b1-4)GlcNAc(b1-3)Gal(b1-4)GlcNAc(b1-3)Gal(b1-4)GlcNAc(b1-2)Man(a1-3)[GlcNAc(b1-3)Gal(b1-4)GlcNAc(b1-3)Gal(b1-4)GlcNAc(b1-3)Gal(b1-4)GlcNAc(b1-2)Man(a1-6)]Man(b1-4)GlcNAc(b1-4)[Fuc(a1-6)]GlcNAc
# Outline: as §1
# [16] = target: GlcNAc6S(b1-3)Gal(b1-4)GlcNAc
# Outline: as §1
# [17] = target: Kdn(a2-3)Gal(b1-4)GlcNAc
# Outline: as §1
# [18] = target: Man(a1-2)Man(a1-2)Man(a1-6)[Man(a1-3)]Man
# Outline: as §1
# [19] = target: Man(a1-2)Man(a1-3)[Man(a1-2)Man(a1-6)]Man
# Outline: as §1
# [20] = target: Man(a1-2)Man(a1-3)[Man(a1-2)Man(a1-6)]Man(a1-6)[Man(a1-2)Man(a1-2)Man(a1-3)]Man
# Outline: as §1
# [21] = target: Man(a1-2)Man(a1-3)[Man(a1-2)Man(a1-6)]Man(a1-6)[Man(a1-2)Man(a1-2)Man(a1-3)]Man(b1-4)GlcNAc(b1-4)GlcNAc
# Outline: as §1
# [22] = target: Man(a1-2)Man(a1-3)[Man(a1-6)]Man(a1-6)[Man(a1-2)Man(a1-3)]Man(b1-4)GlcNAc(b1-4)GlcNAc
# Outline: as §1
# [23] = target: Man(a1-2)Man(a1-6)[Man(a1-3)]Man(a1-6)[Man(a1-2)Man(a1-2)Man(a1-3)]Man
# Outline: as §1
# [24] = target: Man(a1-2)Man(a1-6)[Man(a1-3)]Man(a1-6)[Man(a1-2)Man(a1-2)Man(a1-3)]Man(b1-4)GlcNAc(b1-4)GlcNAc
# Outline: as §1
# [25] = target: Man(a1-3)[Man(a1-6)]Man
# Outline: as §1
# [26] = target: Man(a1-3)[Man(a1-6)]Man(a1-6)[Man(a1-2)Man(a1-3)]Man(b1-4)GlcNAc(b1-4)GlcNAc
# Outline: as §1
# [27] = target: Man(a1-3)[Man(a1-6)]Man(a1-6)[Man(a1-3)]Man(b1-4)GlcNAc(b1-4)GlcNAc
# Outline: as §1
# [28] = target: Man(a1-3)[Man(a1-6)]Man(b1-4)GlcNAc(b1-4)GlcNAc
# Outline: as §1
# [29] = target: Man(a1-3)[Man(a1-6)]Man(b1-4)GlcNAc(b1-4)[Fuc(a1-6)]GlcNAc
# Outline: as §1
# [30] = target: Neu5Ac(a2-3)Gal
# Outline: as §1
# [31] = target: Neu5Ac(a2-3)Gal(b1-4)GlcNAc(b1-2)Man
# Outline: as §1
# [32] = target: Neu5Ac(a2-3)Gal(b1-4)GlcNAc(b1-2)Man(a1-3)[Neu5Ac(a2-3)Gal(b1-4)GlcNAc(b1-2)Man(a1-6)]Man(b1-4)GlcNAc(b1-4)GlcNAc
# Outline: as §1
# [33] = target: Neu5Ac(a2-3)Gal(b1-4)GlcNAc(b1-3)Gal(b1-3)GlcNAc
# Outline: as §1
# [34] = target: Neu5Ac(a2-3)Gal(b1-4)GlcNAc(b1-3)Gal(b1-4)GlcNAc(b1-3)[Neu5Ac(a2-3)Gal(b1-4)GlcNAc(b1-3)Gal(b1-4)GlcNAc(b1-6)]GalNAc
# Outline: as §1
# [35] = target: Neu5Ac(a2-3)Gal(b1-4)GlcNAc(b1-3)Gal(b1-4)[Fuc(a1-3)]GlcNAc
# Outline: as §1
# [36] = target: Neu5Ac(a2-3)Gal(b1-4)[Fuc(a1-3)]GlcNAc
# Outline: as §1
# [37] = target: Neu5Ac(a2-3)Gal(b1-4)[Fuc(a1-3)]GlcNAc(b1-6)[Gal(b1-3)]GalNAc
# Outline: as §1
# [38] = target: Neu5Ac(a2-6)Gal(b1-4)GlcNAc(b1-2)Man(a1-3)[Man(a1-6)]Man(b1-4)GlcNAc(b1-4)GlcNAc
# Outline: as §1
# [39] = target: Neu5Ac(a2-6)Gal(b1-4)GlcNAc(b1-2)[Neu5Ac(a2-6)Gal(b1-4)GlcNAc(b1-4)]Man(a1-3)[GlcNAc(b1-4)][Neu5Ac(a2-6)Gal(b1-4)GlcNAc(b1-4)Man(a1-6)]Man(b1-4)GlcNAc(b1-4)GlcNAc
# Outline: as §1
# [40] = target: Neu5Ac(b2-6)Gal(b1-4)GlcNAc
# Outline: as §1
# [41] = target: Neu5Gc(a2-8)Neu5Gc(a2-3)Gal(b1-4)GlcNAc
# Outline: as §1
binder,measurement,setting,value
B1,glycan array binding signal (z-score),[1],-0.164
same,glycan array binding signal (z-score),[2],-0.026
same,glycan array binding signal (z-score),[3],-0.09
same,glycan array binding signal (z-score),[4],-0.193
same,glycan array binding signal (z-score),[5],-0.165
same,glycan array binding signal (z-score),[6],-0.218
same,glycan array binding signal (z-score),[7],-0.189
same,glycan array binding signal (z-score),[8],0.562
same,glycan array binding signal (z-score),[9],-0.155
same,glycan array binding signal (z-score),[10],-0.154
same,glycan array binding signal (z-score),[11],-0.098
same,glycan array binding signal (z-score),[12],-0.206
same,glycan array binding signal (z-score),[13],-0.177
same,glycan array binding signal (z-score),[14],-0.184
same,glycan array binding signal (z-score),[15],-0.082
same,glycan array binding signal (z-score),[16],-0.199
same,glycan array binding signal (z-score),[17],-0.189
same,glycan array binding signal (z-score),[18],8.2
same,glycan array binding signal (z-score),[19],2.21
same,glycan array binding signal (z-score),[20],7.07
same,glycan array binding signal (z-score),[21],5.46
same,glycan array binding signal (z-score),[22],4.86
same,glycan array binding signal (z-score),[23],5.72
same,glycan array binding signal (z-score),[24],10.1
same,glycan array binding signal (z-score),[25],6.01
same,glycan array binding signal (z-score),[26],11.3
same,glycan array binding signal (z-score),[27],5.96
same,glycan array binding signal (z-score),[28],4.6
same,glycan array binding signal (z-score),[29],1.98
same,glycan array binding signal (z-score),[30],-0.212
same,glycan array binding signal (z-score),[31],-0.188
same,glycan array binding signal (z-score),[32],-0.182
same,glycan array binding signal (z-score),[33],-0.175
same,glycan array binding signal (z-score),[34],-0.109
same,glycan array binding signal (z-score),[35],-0.179
same,glycan array binding signal (z-score),[36],-0.19
same,glycan array binding signal (z-score),[37],-0.16
same,glycan array binding signal (z-score),[38],0.399
same,glycan array binding signal (z-score),[39],-0.177
same,glycan array binding signal (z-score),[40],-0.184
same,glycan array binding signal (z-score),[41],-0.162

# From the supplement of paper PMC8728848
